Compound activity (PubChem BioAssay)
HEK293 cAMP ctrl – counter-screen for TSHR agonists: cAMP increase in parental HEK293; AID 938; parental HEK293 CNG cAMP sensor, membrane potential fluorescence; hit rate 2.5% among 73,000; Potency, µM (titrated, usually from 57.1 µM), inactives show at the top dose activation, actives largely listed as activators; active means well fitted activation curve with a large enough effect; inconclusive means small, poorly fitted or top-dose-only effect; inactive means no such curve, though single readings can be large or run the other way; further: % of control where 0% means no effect; nearly all actives have a fitted effect of over 55% in size
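Parental HEK 293 cells stably expressing a modified CNG channel (no TSHR) report cAMP rise as membrane depolarization. Membrane potential dye with 100 uM RO 20-1724 was loaded for 60 min at room temperature, then compound added for 30 min; fluorescence read at 590 nm.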
TSHR ag – agonists of human thyroid stimulating hormone receptor; hit rate 0.48% among 73,000; AID 926; Potency, µM (series often up to 57.1 µM), for the others: top-dose activation, usual class: activators; P16473; HEK293-CNG-TSHR cells (CNG channel as cAMP sensor), membrane potential dye, cAMP; active means well fitted activation curve with a large enough effect in the main read-out, with a control signal flat, not every such curve was filed as active; inconclusive means small, poorly fitted or top-dose-only effect, or a change in a side signal; inactive means no such curve, though single readings can be large or run the other way; % of control where 0% means no effect;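 further: the control signal comes from parental cells without the receptor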
Target sequence (P16473 whole entry, looked up): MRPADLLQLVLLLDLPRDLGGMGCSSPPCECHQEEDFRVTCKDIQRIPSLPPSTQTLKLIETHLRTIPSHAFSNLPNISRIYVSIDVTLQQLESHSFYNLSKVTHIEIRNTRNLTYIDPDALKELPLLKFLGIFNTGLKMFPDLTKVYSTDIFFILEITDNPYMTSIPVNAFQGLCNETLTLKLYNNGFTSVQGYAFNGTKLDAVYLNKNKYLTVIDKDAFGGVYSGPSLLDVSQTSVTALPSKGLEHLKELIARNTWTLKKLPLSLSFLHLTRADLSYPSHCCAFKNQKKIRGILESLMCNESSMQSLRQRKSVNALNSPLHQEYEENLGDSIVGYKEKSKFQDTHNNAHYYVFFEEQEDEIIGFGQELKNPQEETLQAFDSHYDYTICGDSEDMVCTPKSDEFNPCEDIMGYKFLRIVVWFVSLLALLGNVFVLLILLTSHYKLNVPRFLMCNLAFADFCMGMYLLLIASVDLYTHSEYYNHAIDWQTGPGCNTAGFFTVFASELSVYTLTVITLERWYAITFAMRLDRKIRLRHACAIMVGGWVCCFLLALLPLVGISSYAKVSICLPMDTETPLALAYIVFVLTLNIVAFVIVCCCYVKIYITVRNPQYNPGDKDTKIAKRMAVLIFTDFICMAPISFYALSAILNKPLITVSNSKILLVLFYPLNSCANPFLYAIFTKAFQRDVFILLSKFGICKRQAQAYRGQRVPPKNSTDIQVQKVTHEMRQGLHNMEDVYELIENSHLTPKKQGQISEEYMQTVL
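HEK 293 cells stably expressing TSHR and a cAMP-gated CNG channel; parental CNG-only cells as counterscreen. Cells preloaded 60 min with membrane potential dye plus 100 uM RO 20-1724, then compound 30 min; fluorescence read at 590 nm.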
* = called active by the depositor; u = inconclusive; x = not tested or not shown; ! = a repeat was not active; [ ] = another dose, or the depositor's remark. Most compounds without a hit are left out; they make up all but 2.9% or so of the library. Potency means the concentration at half of the fitted maximal effect.

SMILES	HEK293 cAMP ctrl	TSHR ag
NC(=S)NCCC[C@@H](N)C(=O)O	-8.7%	2.6%
Cc1cc(C)c(NC(=O)C2CCCN2CCO)c(C)c1 (stereo unspecified)	8.2%	-0.3%
CCNc1ncc2nc(CCc3ccccc3)c(=O)n(Cc3cccc(OC)c3)c2n1	20.7%	27.6%
COC(=O)c1ccc(COC(=O)c2ccc(-n3cnnn3)cc2)o1	7.2%	13.2%
O=C(Nc1ccc([N+](=O)[O-])cc1Cl)c1cc(Cl)ccc1O	0.501µM*	u
O=C(NC1CCCCC1)C(c1ccco1)N(Cc1ccco1)C(=O)c1ccco1 (stereo unspecified)	15.8µM*	u
CC(=O)OC[C@@H]1O[C@H](C/C=N\O[C@@H](C)CN2CCCc3nc(C)c(C)cc32)C=C[C@@H]1OC(C)=O	14.3%[11.4 µM]	0.8%[11.4 µM]
COc1ccc(Oc2ncc3nc(-c4ccccc4)c(=O)n(C[C@H]4CCCO4)c3n2)cc1	13.5%	14.4%
Cc1ccc(S(=O)(=O)N(C)Cc2ccc(-c3nnco3)cc2)cc1	25.1µM*	u
C/C(=N\NC(=O)c1ccncc1)c1ccc2ccccc2c1O	-10.9%[11.4 µM]	4.3%[11.4 µM]
Cc1c(N=C/C=C2\N(C)c3ccccc3C2(C)C)c(=O)n(-c2ccccc2)n1C	-1.3%	6.9%
N[C@@H](CO)C(=O)NNCc1ccc(O)c(O)c1O	-1.3%[25.6 µM]	-12.5%[25.6 µM]
CC(C)(C)c1ccc(S(=O)(=O)/C=C\C#N)cc1	25.1µM*!	u
N#Cc1ccc(CN2CCCC3(CCN(C(=O)c4cnccn4)CC3)C2)cc1	29.2%	18.4%
N#Cc1cc2c(nc1SCc1cccnc1)CCCCC2	10µM*	u
OCCNc1nc(-c2cccnc2)nc2ccccc12	-4.9%	-0.5%
CC(C)C12CC[C@@]3(CC[C@H]4[C@@](C)(CCC[C@]4(C)C(=O)O)[C@@H]3C1)[C@@H](CN)C2	4.3%[11.4 µM]	3.6%[11.4 µM]
COCCn1nnnc1C(c1ccc(Cl)cc1)N1CCSCC1 (stereo unspecified)	15.8µM*	u
O=C1[C@H]2[C@H]3[C@H](O)[C@H](O)C/C(=N/OCc4ccccc4)[C@H]3CC[C@@H]2C(=O)N1Cc1ccc2c(c1)OCO2	-1.0%[11.4 µM]	1.6%[11.4 µM]
CC1(C)CC(=O)C2=C(C1)OC(N)=C(C#N)C2C#Cc1ccccc1 (stereo unspecified)	4.4%	18.3%
O=C(O)c1cn(C2CC2)c2cc(N3CCNCC3)c(F)cc2c1=O	-0.4%[25.6 µM]	-22.2%[25.6 µM]
C[C@@H]1C=C[C@](Cc2ccccc2)(C(=O)NCCc2c[nH]c3ccccc23)N1C(=O)c1ccccc1	2.51µM*	u
O=C(c1ccncc1)N1CCN(C(=O)c2ccco2)CC1	-0.5%	x
CS[C@@H](CC(=O)O)C(=O)O	1.8%[11.4 µM]	-1.4%[11.4 µM]
CN1/C(=C\C(=O)c2ccco2)C(C)(C)c2ccccc21	20µM*	u
SMILES	HEK293 cAMP ctrl	TSHR ag
O=C1Nc2ccccc2[C@]1(O)Cc1ccccn1	-2.7%[11.4 µM]	-2.7%[11.4 µM]
CCCCCn1c(CN(C)Cc2ccccc2)nc2c1c(=O)n(C)c(=O)n2C	20µM*	u
COc1ccc(-c2nnc3n2N=C(c2ccccc2)CS3)cc1OC	1.2%	15.1%
Cc1ccccc1-c1cc(N(C)Cc2ccco2)ncn1	4.3%	6.2%
Cc1cccc(CNc2cc(-c3c(C)noc3C)ncn2)c1	23.5%	6.2%
O=C1c2ccccc2C(=O)c2c(NC3CCCCC3)ccc(Nc3ccc(S(=O)(=O)O)cc3)c21	-10.7%[11.4 µM]	-3.0%[11.4 µM]
c1ccc(CCc2nn3c(C4COc5ccccc5O4)nnc3s2)cc1 (stereo unspecified)	15.8µM*	u
COc1ccc(-c2nc(C#N)c(N3CC(C)OC(C)C3)o2)cc1OC (stereo unspecified)	-20.4%	x
COc1ccc(Oc2ncc3nc(CCc4ccccc4)c(=O)n(C[C@H]4CCCO4)c3n2)cc1	10µM*	u
C[C@]12CC[C@H]3c4ccc(OC[C@H]5CO5)cc4CC[C@H]3[C@H]1CC[C@@H]2O	6.2%[11.4 µM]	-0.2%[11.4 µM]
O=C(c1ccc(N2CN(C(=O)c3ccco3)c3nc4ccccc4nc32)cc1)N1CCOCC1	-3.0%	1.26µM*
O=C(c1ccc(Cl)s1)N1CCc2ccccc21	27.2%	15.8µM*
O=C(O)[C@@H]1[C@@H]2C[C@@H]3[C@@H](OC(=O)[C@@H]31)[C@H]2Br	6.8%[11.4 µM]	-2.9%[11.4 µM]
CCC(C)(C)n1nnnc1C(c1cc2ccc(C)cc2[nH]c1=O)N(Cc1cccnc1)Cc1ccco1 (stereo unspecified)	13.8%	2.4%[11.4 µM]
CNc1oc(-c2ccco2)nc1C#N	4.7%	-1.1%
C1CCCC1	7.4%	-1.8%
Cc1cc(C(=O)CSc2nnnn2C)c(C)n1CCc1ccc(F)cc1	-1.4%	1.6%
O=Nc1ccc(NO)cc1	15.1%	5.4%
COc1cc(/C=C\C(=O)N2CCCCC2=O)cc(OC)c1OC	-9.3%	0.8%
COC(=O)C/C=C\[C@@H](C)[C@@H](/C=N\OCC[C@H]1C=C[C@H](OC(C)=O)[C@@H](COC(C)=O)O1)NS(=O)(=O)c1ccc(C)cc1	6.4%[11.4 µM]	-2.8%[11.4 µM]
O=C(Cc1cccs1)N(Cc1ccco1)C1(C(=O)NC2CCCC2)CCCCC1	0.126µM*	u
O=C1c2ccccc2-c2ccc(N=[N+]([O-])c3ccc4c(c3)C(=O)c3ccccc3-4)cc21	-5.7%[11.4 µM]	-0.2%[11.4 µM]
CC(O)CNc1nc2ccccc2n1-c1ncnc2sc3c(c12)CCC3 (stereo unspecified)	-33.7%	u
Clc1ccccc1-c1nnc2sc(C3COc4ccccc4O3)nn12 (stereo unspecified)	24.8%	19.1%
Cc1ccc(-n2c(SCC(=O)Nc3ccc4c(c3)OCCO4)nnc2-c2ccco2)cc1	22.5%	25.1µM*
SMILES	HEK293 cAMP ctrl	TSHR ag
Cc1cc(NC(=O)COC(=O)c2ccc(S(=O)(=O)N3CCCc4ccccc43)cc2)no1	16.5%	15.8µM*
CC(C)[C@H](NC(=O)OC(C)(C)C)[C@@H](O)CC(=O)OC(C)(C)C	-3.5%[11.4 µM]	-7.8%[11.4 µM]
Cc1c(=O)n(OCc2ccccc2)c2ccccc2[n+]1[O-]	1.9%[11.4 µM]	0.8%[11.4 µM]
Cc1noc(C)c1-c1nc(NCc2cccnc2)c2ccccc2n1	2.8%	x
Oc1ccc(Cl)cc1C=Nc1cnc2ccccc2c1	-2.0%[11.4 µM]	-2.5%[11.4 µM]
Cc1cc(C(=O)CSc2nnc(N)s2)c(C)n1CCc1ccc(Cl)cc1	25.1µM*	u
COc1cccc(/C=C/C2=CC3(C)CC2(C)C(c2cccc(OC)c2)CC3=O)c1 (stereo unspecified)	11.4%[11.4 µM]	3.0%[11.4 µM]
COc1ccccc1-c1cc(-n2ccnc2)ncn1	31.6µM*	u
Nc1ncnc2c1ncn2[C@@H]1O[C@@H](CO)[C@H](O)[C@@H]1O	25.1µM*	u
CSc1nnc2c3cc(C)ccc3n(Cc3ccccc3)c2n1	15.8µM*	u
Cc1ccc(C2=C(Cl)C(=O)C(c3ccc(C)cc3)=C(Cl)C2=O)cc1	2.8%[11.4 µM]	1.5%[11.4 µM]
COc1cccc(Cn2c(=O)c(CCc3ccccc3)nc3cnc(OC)nc32)c1	15.8µM*	u
COc1ccc(CN[C@H](C)C(=O)O)cc1	1.7%[11.4 µM]	1.1%[11.4 µM]
Cc1noc(NC(=O)Nc2ccccc2F)c1C#N	14.0%[11.4 µM]	-0.7%[11.4 µM]
COC(=O)C/C=C\[C@H](C)[C@@H](OC)c1ccccc1Br	-1.6%[11.4 µM]	-4.9%[11.4 µM]
COc1ccc(-c2cc(C(=O)N3CCc4ccccc4C3)no2)cc1OC	25.3%	6.6%[11.4 µM]
COc1ccc(C(=O)Nc2ccccc2C(=O)NCc2ccco2)cc1OC	17.0%	x
CCOC(=O)c1ccc(NC(=O)CSc2nc3c(c(=O)n2C)SC(C)C3)cc1 (stereo unspecified)	20µM*	u
Nc1nc(Nc2ccccc2)nc2c1ncn2[C@@H]1O[C@@H](CO)[C@H](O)[C@@H]1O	-3.5%	3.8%
COCCn1nnnc1C(c1ccc(OC)cc1)N1CCC(C)CC1 (stereo unspecified)	28.0%	12.2%
c1cncc(-c2nc(NCc3ccco3)c3ccccc3n2)c1	25.1µM*	u
COc1ccc(-c2cc(C(=O)N/N=C/c3ccc(O)cc3)[nH]n2)cc1	-8.0%	10.1%
CCCCCCC#CC1C=CC(OC(C)=O)C(COC(C)=O)O1 (stereo unspecified)	-0.9%[11.4 µM]	0.7%[11.4 µM]
O=C(c1ccc2c(c1)OCO2)N1CCCC(c2ccccc2)C1 (stereo unspecified)	10µM*	u
O=C(O)c1ccccc1NS(=O)(=O)c1cccc2ccccc12	-7.7%	4.9%
Cn1c(=O)c2c(nc(CN3CCN(CCO)CC3)n2CCc2ccccc2)n(C)c1=O	0.2%	-9.4%
Cc1nc2cnc(N(C)C)nc2n(CCc2ccccc2)c1=O	15.8µM*	u
O=C(O)/C(Cc1ccc([N+](=O)[O-])cc1)=N/O	9.9%[11.4 µM]	-1.3%[11.4 µM]
Cn1c(Nn2cnnc2)nc2ccccc21	3.16µM*	u
